Measurements: PubChem BioAssay AID651820 (National Center for Advancing Translational Sciences (NCATS), 2012)
Hit rate of the full screen: of about 340,000 compounds, about 12,000 (3.5%) were called active. Entries that show only a call come without a potency. About 18% were inconclusive and are not listed. The call rests on the fitted dose curve; in most records, active means well fitted inhibition curve with a large enough effect; inconclusive means small, poorly fitted or top-dose-only effect, or another doubt; inactive means no such curve, though single readings can be large or run the other way. Many of the other results were omitted from the sample, so actives are more common in it than they were.

assay: qHTS Assay for Inhibitors of Hepatitis C Virus (HCV); conditions: Huh7.5.1 HCVcc-Cre infection, luciferase reporter, 44 h; series mostly up to 41.8 µM
Summary of the method: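 Cells seeded at 1,000/well and cultured 4 h, then compounds added followed by HCVcc-Cre virus (~0.5 moi). After 44 h further culture, luciferase substrate was added, plates held 15 min at room temperature, and luminescence read for 15 sec.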
Potency means the concentration at half of the fitted maximal effect.

| SMILES | Potency |
| --- | --- |
| CCN(CC(=O)Nc1c(F)cccc1F)C(=O)CN1c2cccc3cccc(c23)S1(=O)=O | inactive |
| CCOC(=O)CC1COCCN1C(=O)c1cc(COc2ccc(F)c(F)c2)on1 (centres undefined) | inactive |
| Cc1[nH]c2ccccc2c1C(=O)C(C)Sc1nnc(C2CC2)o1 (centres undefined) | inactive |
| Cc1ccc(S(=O)(=O)N2CCC(C(=O)N3CCCCCCC3)CC2)cc1 | inactive |
| Nc1c(-c2ccccc2)nnn1Cc1ccccc1 | inactive |
| O=C(Nc1cc2c3c(c1)CC(=O)N3CCC2)c1ccccc1F | inactive |
| COc1ccc(Cl)cc1C(=O)NCC#N | inactive |
| CCOC(=O)c1sc2nc(SC)nc(-c3ccccc3)c2c1N | inactive |
| O=C(O)C1C2C=CC(O2)C1C(=O)Nc1ccccn1 (centres undefined) | inactive |
| O=C(NCC(c1ccco1)N1CCc2ccccc2C1)c1ccccc1Cl (centres undefined) | inactive |
| Cc1nc(N)sc1-c1ccccc1 | inactive |
| COc1ccccc1-n1nnnc1SCC(=O)NC(=O)Cc1ccccc1 | inactive |
| CC1CCCC(C)N1C(=O)COC(=O)COc1ccccc1C#N (centres undefined) | inactive |
| CC(=O)c1cccc(NC(=O)c2cc(C)nn2-c2ccccc2)c1 | inactive |
| CC(=O)CSc1nc(CCc2ccccc2)c(C#N)c(=O)[nH]1 | inactive |
| COc1cc(Cl)c(C)cc1NC(=O)CSc1nnc(CN2CCCC2)o1 | inactive |
| C=CC[C@H](CC(=O)OC(C)(C)C)C(=O)OC[C@H]1CCCN1C(=O)[C@H](CC=C)CC(=O)N(CCO)Cc1ccccc1 | inactive |
| c1ccc(C(=NNc2nc3ccccc3s2)c2ccccn2)cc1 | 1.58 µM (active) |
| COc1ccc(OC)c(C2C3=C(N=c4s/c(=C\c5cccc(O)c5)c(=O)n42)c2ccccc2CC3)c1 (centres undefined) | 10 µM (active) |
| CCn1c(SCC(=O)NCC2CCCO2)nc2ccccc21 (centres undefined) | inactive |
| CC(C)c1cc(N=O)cc(C(C)C)c1O | inactive |
| O=c1[nH]c(CN2CCOCC2)nc2cc(Cl)ccc12 | inactive |
| Cn1c(=O)[nH]c(=O)c2c1nc(N1CCN(C(c3ccccc3)c3ccccc3)CC1)n2CCO | 10 µM (active) |
| O=C(CSc1nc(-c2ccco2)cc(C(F)(F)F)n1)N1CCc2ccccc2C1 | 11.2 µM (active) |
| O=C1N[C@H](Cc2ccccc2)C(=O)N[C@H]1Cc1cn(S(=O)(=O)c2ccccc2)c2ccccc12 | inactive |

| SMILES | Potency |
| --- | --- |
| Cc1c(NC(=O)CN(C)CC(=O)Nc2ccc(F)c(F)c2F)c(=O)n(-c2ccccc2)n1C | inactive |
| CCC(=O)c1cn(CCOc2ccccc2OC)c2ccccc12 | 8.91 µM (active) |
| Cc1ccc(S(=O)(=O)N2CCOCC2)cc1NC(=O)COC(=O)c1cnccn1 | inactive |
| COc1ccc(Nc2cc(Cl)ccc2C(=O)O)cn1 | inactive |
| CC(=O)C(CC(=O)N1CCCC1)C(=O)Nc1ccc(Cl)cc1 (centres undefined) | inactive |
| CCOc1cccc2cc(C(=O)OCC(=O)Nc3c(C)cccc3CC)c(=O)oc12 | inactive |
| O=C(CNC(=O)c1ccco1)NNC(=O)c1ccc(Br)cc1 | inactive |
| O=C(CN1C(=O)NC2(CCCC2)C1=O)Nc1cc(C(F)(F)F)ccc1N1CCOCC1 | inactive |
| Cc1noc(C)c1NC(=O)Nc1ccc2c(c1)C(=O)N([C@H](C)CO)C[C@H](C)[C@@H](CN(C)S(=O)(=O)c1cn(C)cn1)O2 | inactive |
| COc1ccc(NS(=O)(=O)c2cc(NC(=O)/C=C/c3cc(OC)c(OC)c(OC)c3)ccc2N2CCCCC2)cc1 | inactive |
| COc1ccc(CCNc2nc3ccc(C)cc3n3cnnc23)cc1OC | inactive |
| COc1ccc(/C=N/Nc2ncnc3sc4c(c23)CCCC4)cc1O | 11.2 µM (active) |
| Cc1ccc(-n2ncc3c(=O)n(-c4ccc(C)c(C)c4)c(-c4ccco4)nc32)cc1 | 3.98 µM (active) |
| COc1ccc(C(=O)Nc2ccc(NC(=O)C(C)C)nc2)cc1 | inactive |
| COCCOC(=O)C1=C(C)N=c2s/c(=C\c3cccs3)c(=O)n2C1c1cccs1 (centres undefined) | inactive |
| CCOc1cc(C=NNC(=O)CCCC(=O)NN=Cc2ccc(O)c(OCC)c2)ccc1O | inactive |
| CN1CCc2nc(SC(C(=O)O)c3ccccc3)c(C#N)c(-c3cccs3)c2C1 (centres undefined) | 10 µM (active) |
| Cn1nc(-c2ccccc2)c2cc([N+](=O)[O-])ccc21 | 12.6 µM (active) |
| CN(c1ccccc1)S(=O)(=O)c1cccc(NC(=O)Cc2c(F)cccc2Cl)c1 | 8.91 µM (active) |
| CS(=O)(=O)c1ccc(Cl)c(NC(=O)COC(=O)c2cccc(S(=O)(=O)N3CCCC3)c2)c1 | inactive |
| CCC1(CC)NC(=O)N(CC(=O)OCC(=O)c2cc(C)c(C)cc2C)C1=O | inactive |
| CCCCN1C(=O)C(=O)N(CC(=O)Nc2cccc(C(C)=O)c2)C1=O | inactive |
| Cc1occc1-c1nnc(SCC(=O)NC2CCCCC2)o1 | inactive |
| Cc1c(Cl)c([N+](=O)[O-])nn1CCCC(=O)Nc1cc(Cl)ccc1Cl | inactive |
